Measurements taken from article PMC4336329 (PLoS ONE, 2015).
In all, about 310,000 compounds went through this assay and about 14,000 (4.5%) showed an effect of 50% or more. Effects have a minus sign here. For the sample, strong results were picked, then their nearest neighbours and some compounds at random.

The compounds below were run against human ether-à-go-go-related gene (hERG) potassium channel (human, UniProt Q12809) (assay: primary screen, population patch clamp on CHO cells stably expressing hERG; higher = less effect of the substance).
Chain of human ether-à-go-go-related gene (hERG) potassium channel (Q12809 whole entry, looked up): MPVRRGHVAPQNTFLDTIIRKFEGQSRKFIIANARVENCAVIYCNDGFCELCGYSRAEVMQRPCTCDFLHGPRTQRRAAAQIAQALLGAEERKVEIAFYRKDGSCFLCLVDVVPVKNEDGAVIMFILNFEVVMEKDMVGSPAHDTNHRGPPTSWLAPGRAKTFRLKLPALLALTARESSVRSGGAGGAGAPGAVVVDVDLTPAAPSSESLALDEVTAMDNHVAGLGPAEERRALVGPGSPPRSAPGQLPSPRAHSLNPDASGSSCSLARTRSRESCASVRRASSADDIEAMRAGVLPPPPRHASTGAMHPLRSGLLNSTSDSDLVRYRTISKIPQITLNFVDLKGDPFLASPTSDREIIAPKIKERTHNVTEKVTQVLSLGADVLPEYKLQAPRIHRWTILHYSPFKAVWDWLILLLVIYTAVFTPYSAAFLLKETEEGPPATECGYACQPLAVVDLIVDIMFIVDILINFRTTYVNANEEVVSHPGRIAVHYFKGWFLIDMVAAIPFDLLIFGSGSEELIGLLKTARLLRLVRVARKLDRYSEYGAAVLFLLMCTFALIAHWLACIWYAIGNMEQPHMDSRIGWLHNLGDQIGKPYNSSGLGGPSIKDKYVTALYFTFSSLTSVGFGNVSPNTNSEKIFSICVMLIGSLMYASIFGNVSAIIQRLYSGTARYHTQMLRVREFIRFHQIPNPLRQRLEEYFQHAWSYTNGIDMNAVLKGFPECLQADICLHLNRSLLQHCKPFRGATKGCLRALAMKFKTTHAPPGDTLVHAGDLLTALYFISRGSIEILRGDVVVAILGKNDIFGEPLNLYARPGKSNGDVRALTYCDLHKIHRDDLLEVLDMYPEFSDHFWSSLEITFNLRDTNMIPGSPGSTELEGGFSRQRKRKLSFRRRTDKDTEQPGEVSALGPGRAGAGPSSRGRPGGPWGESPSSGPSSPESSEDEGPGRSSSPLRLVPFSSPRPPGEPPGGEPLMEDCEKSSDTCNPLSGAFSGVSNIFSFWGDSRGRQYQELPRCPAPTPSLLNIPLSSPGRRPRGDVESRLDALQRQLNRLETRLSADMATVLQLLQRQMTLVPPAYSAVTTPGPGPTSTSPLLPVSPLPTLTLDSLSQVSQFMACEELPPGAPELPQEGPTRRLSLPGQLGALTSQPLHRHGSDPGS
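Further: peak tail current of the secondary pulse compared with the same well before compound.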

| SMILES | hERG current change (%, negative = inhibition) at 10uM |
| --- | --- |
| CCOC(=O)N1CCN(Cc2nc(N)nc(Nc3ccc(Cl)cc3)n2)CC1 | -72.4% |
| CCCOc1ccc(/C=N/NC(=S)Nc2ccccc2[N+](=O)[O-])c(O)c1 | 24.3% |
| CCCCCc1ccc(OCCC[n+]2ccccc2)c(CCCCC)c1.[Cl-] | -75.7% |
| COc1ccccc1CNC(=O)C1CCN(S(=O)(=O)c2cccc([N+](=O)[O-])c2)CC1 | -3.34% |
| COc1ccc(/C=C/CN2CCCC(CO)(Cc3cccc(Cl)c3)C2)cc1 (stereo not shown) | -50.8% |
| Cc1ccc(-c2nc(C3CCCN(S(=O)(=O)c4ccc(C(F)(F)F)cc4)C3)no2)cc1 (stereo not shown) | 15% |
| Cc1nnc(N2CCC(C(=O)N3CCCCCC3)CC2)c2nn(-c3ccc(Cl)cc3)c(C)c12 | -65.2% |
| CCCCC(CC)C(=O)Nc1cc(C(=O)NCc2ccc(C)cc2)ccc1N1CCC2(CC1)CC(c1cccc(Br)c1)=NO2 (stereo not shown) | 17.6% |
| Fc1ccc(CN2CC[C@H]3C=CCc4cccc(c43)C2)cc1 | -30.2% |
| C=CCn1c(SCc2c(F)cccc2Cl)nnc1-c1ccco1 | -19.3% |
| O=C(COC(=O)c1ccc2c(c1)OCCO2)NCCC1=CCCCC1 | -10.8% |
| Cc1cc(OCC(=O)NC2CCS(=O)(=O)C2)c2c3c(c(=O)oc2c1)CCC3 (stereo not shown) | -3.87% |
| CC1CC(C)CN(CCCNC(=O)c2csc3c2CCCC3)C1 (stereo not shown) | -65% |
| S=C(NCc1ccco1)Nc1cccc(Cl)c1 | -6.16% |
| O=[N+]([O-])c1ccc(N2CCOCC2)cn1 | 15.4% |
| COc1ccc(-c2nnc(SCC(=O)c3cc(C)n(Cc4cccs4)c3C)o2)cc1 | 5.36% |
| Cc1ccc(OCC(=O)N2CCN(C(=O)c3ccco3)CC2)cc1 | -37.7% |
| CN=C1c2cc3cc(OC)ccc3n2CCN1C.Cl | -53% |
| Cc1c(-c2ccccc2)oc2c(C(=O)N3CCN(c4ccc([N+](=O)[O-])cc4)CC3)cccc2c1=O | -75.4% |
| CCn1c(CNc2ccc(F)cc2)nnc1SCC(=O)Nc1ccccc1OC | -30.2% |
| COc1ccccc1OCCC(=O)OCC(=O)c1c(N)n(C)c(=O)n(C)c1=O | -10.3% |
| Cc1cccc(-c2nc3c(c(=O)c4ccccc4n3C)c(=O)n2-c2ccccc2)c1 | 14% |

| SMILES | hERG current change (%, negative = inhibition) at 10uM |
| --- | --- |
| O=C(CSc1nc(=O)n(CCCN2CCOCC2)c2c1CCCC2)Nc1ccc(F)cc1F | -22.6% |
| Cc1cc(C)nc(N2CCN(C(=O)CCC(=O)Nc3nnc(CC(C)C)s3)CC2)n1 | -6.7% |
| OC(c1ccc(Cl)cc1)C(O)c1nc2ccccc2[nH]1 (stereo not shown) | -2.47% |
| Cc1ccc(C(=O)N/C(=C\c2ccco2)C(=O)NCCCn2ccnc2)cc1 | -64.3% |
| O=C(CCC(F)(F)F)N1CCCC(CO)(CCc2ccccc2)C1 (stereo not shown) | -13.5% |
| O=C(Cn1nc(-c2nn(CC(=O)c3ccccc3)c3[n+]2CCCCC3)[n+]2c1CCCCC2)c1ccccc1.[Br-] | 12.8% |
| O=C(CSc1nc2c(sc3ccccc32)c(=O)n1CCc1ccccc1)NCc1ccco1 | -8.32% |
| Cc1cccc(S(=O)(=O)C(C#N)c2nc3ccccc3nc2N2CCCC2)c1 (stereo not shown) | -18.4% |
| O=[N+]([O-])c1ccc(C[n+]2cc(-c3ccc(Cl)c(Cl)c3)n3c2CCCCC3)cc1.[Br-] | -15.7% |
| Cc1ccc2c(c1)c(=O)c1c3n2CCN(CC2CO2)C3CC1 (stereo not shown) | 4.27% |
| COc1ccc(C(=O)NC2CCCCCCC2)cc1OC | 1.54% |
| O=C(Nc1ccccn1)Nc1ccccc1Cl | 23.2% |
| CNC(=S)NC1CC2CCC(C1)N2Cc1ccccc1 (stereo not shown) | -16.5% |
| CCOc1cccc(N(C(=O)c2ccco2)C(C(=O)NC2CCCC2)c2cccnc2)c1 (stereo not shown) | 0.854% |
| Cc1ccc(OCCCN(C)C)c(Br)c1 | -20.6% |
| O=C(Nc1cc(Cl)ccc1N1CCOCC1)c1cccnc1Cl | 1.8% |
| OCC1(Cc2ccccc2F)CCCN(CCc2ccccc2)C1 (stereo not shown) | -74.8% |
| CCOC(=O)N1CCC(n2c(SCC(=O)NCCC3=CCCCC3)nc3ccccc3c2=O)CC1 | -59.3% |
| CC(OC(=O)CCCNC(=O)c1ccc(Cl)cc1)C(=O)N(C)Cc1ccccc1 (stereo not shown) | -54.2% |
| CC1CC(C)(C)N2C(=O)C3(Nc4ccccc4S3)c3cccc1c32 (stereo not shown) | 22.1% |
| CC1(C)N=C(c2ccccc2)[C@@H]2C(c3ccc([N+](=O)[O-])cc3)N21 (stereo partly shown) | -31.6% |
| CCOC(=O)c1ccc(S(=O)(=O)N2CCN(c3ccccn3)CC2)cc1 | 8.95% |

| SMILES | hERG current change (%, negative = inhibition) at 10uM |
| --- | --- |
| O=[N+]([O-])c1ccc(O)c(NC(=S)Nc2ccccc2)c1 | 23.9% |
| CCCN(CC(=O)Nc1ccccc1C)C(=O)c1ccc(N2CCCC2)c([N+](=O)[O-])c1 | -41.3% |
| CCOC(=O)CNc1c(-c2ccccc2)nc2ccc(Cl)cn12 | -64.4% |
| COc1ccc(/C=C/C(=O)Nc2ccccc2C(=O)O)cc1 | 7.91% |
| O=C(C1CCN(S(=O)(=O)c2ccc(Cl)cc2)CC1)N1CCCCCCC1 | -16.1% |
| O=C(Cn1nnc(-c2ccccc2-n2cnnn2)n1)NCc1ccccc1 | -5.93% |
| CCC(C)c1ccccc1N1CC(C(=O)N2CCN(C(=O)c3ccco3)CC2)CC1=O (stereo not shown) | -12.6% |
| O=C(COc1ccccc1)Nc1ccc2c(c1)C(=O)N(CC1CCCO1)C2=O (stereo not shown) | 6.03% |
| Cc1ccc(C(CCN)c2ccco2)cc1 (stereo not shown) | -2.63% |
| COc1ccc(OC)c(-c2csc(NC(=O)CN3C(=O)C4CCCCC4C3=O)n2)c1 (stereo not shown) | -0.554% |
| O=C(NCc1cccs1)C1CCN(S(=O)(=O)c2cccc3nsnc23)CC1 | -13.1% |
| CC(=O)N1CCN(CC(O)COc2ccc(OCc3ccccc3)cc2)CC1 (stereo not shown) | -17.7% |
| c1ccc(Cc2noc(CN3CCN(Cc4ccc5c(c4)OCO5)CC3)n2)cc1 | -28.1% |
| Cc1cccc(NCc2ccc([N+](=O)[O-])s2)c1 | -26.7% |
| NC(=O)c1ccc(Oc2ncc(C(F)(F)F)cc2Cl)cc1 | -3.77% |
| CC1CCc2c(sc(NC(=O)CCC(=O)O)c2C(=O)NC2CC2)C1 (stereo not shown) | 18.1% |
| COc1cc(NS(C)(=O)=O)c(OC)cc1NC(=O)c1ccccc1 | -9.96% |
| CCN1CCN(C(C)C(=O)Nc2c(C)n(C)n(-c3ccccc3)c2=O)CC1.O=C(O)C(=O)O (stereo not shown) | 18.6% |
| COc1ccc(-n2ncc3c2CC(C)(C)CC3NC(=O)CN2CCOC2=O)cc1 (stereo not shown) | -32.9% |
| COc1cc(C)c(Br)cc1S(=O)(=O)N1CCCC1 | -22.1% |
| O=C1CC2(CCN(C(=O)c3c(F)cccc3F)CC2)Oc2ccccc21 | -34.2% |
| Cc1cnn(-c2cc(N/N=C/c3ccc(F)cc3)ncn2)c1 | 5.69% |

| SMILES | hERG current change (%, negative = inhibition) at 10uM |
| --- | --- |
| CC(C)C(c1nnnn1Cc1ccc(F)cc1)N1CCN(Cc2ccc3c(c2)OCO3)CC1 (stereo not shown) | -43.3% |
| CC(C)[C@H](NC(=O)[C@H]1N2C(=O)c3ccccc3C2SC1(C)C)C(=O)NCc1ccco1 (stereo partly shown) | 2.21% |
| CCOC(=O)N1CCN(C(=O)c2oc(=O)c3ccccc3c2-c2ccc(C)cc2)CC1 | -31.4% |
| O=C(Nc1ccc(F)cc1)C1COc2ccccc2O1 (stereo not shown) | 9.07% |
| Cc1cccc(-c2nnc(SCC(=O)O)n2Cc2ccccc2)c1 | -6.26% |
| Cc1ccc(C)c(OCCCN2CCCC2)c1.O=C(O)C(=O)O | -54.9% |
| Cc1cccn2c(=O)nc(SCC(=O)N3CCCC3)nc12 | -22.6% |
| COc1ccc(C(=O)Cn2c(C(=O)/C=C/c3ccccc3)nc3ccccc32)cc1 | -16.4% |
| COc1ccc(CN2CCN(CC(=O)Nc3ccccc3C(=O)NC3CC3)CC2)cc1F | -91.3% |
| Cl.Fc1ccccc1COc1ccc(Br)cc1CNCc1ccncc1 | -70.2% |
| COc1ccc(CNC(=S)NCc2ccc(F)cc2)cc1OC | -0.604% |
| c1ccc(Cn2c(NCc3ccccn3)nc3ccccc32)cc1 | -39% |
| CCOc1ccc(S(=O)(=O)N2CCOCC2)cc1NC(=O)CSCC(=O)Nc1cccc(C)c1 | -11.4% |
| CC(C)(C)n1cnc2cc(NC(=O)c3ccc(Cl)cc3)ccc21 | -59.1% |
| Cc1cccc(C)c1NC(=O)c1ccc(CN2CCc3ccccc3C2)cc1 | 4.57% |
| Cc1c(CC(=O)N2C[C@H]3C[C@@H](C2)c2cccc(=O)n2C3)c(=O)oc2cc(O)c(Cl)cc12 | 9.44% |
| O=C(C[n+]1ccc(C(=O)N/N=C/c2ccc(OCc3ccccc3)cc2)cc1)c1ccccc1.[Br-] | 1.3% |
| Cl.O=S(=O)(c1ccc2ccccc2c1)N(CC(O)CN1CCOCC1)c1ccccc1 (stereo not shown) | -47.9% |
| COC(=O)c1ccccc1NC(=O)Cn1c(=O)n(CCC(=O)NC2CCN(Cc3ccccc3)CC2)c(=O)c2ccccc21 | -34.8% |
| Cc1cc(Cl)ccc1C(=O)C1CCCN(C(=O)c2snnc2C)C1 (stereo not shown) | -56.1% |
| COc1ccccc1-c1nnc(C2CCN(S(=O)(=O)c3cccc([N+](=O)[O-])c3)CC2)o1 | -57.6% |
| CC(C)CSC1=NSC2=NC(=O)/C(=C\c3cccs3)C(=N)N12 | 20.2% |
